# Results from the supplement of paper PMC6555819.
# Columns and labels:
# Test in all cases: PBM binding z-score (relative to random genomic background probes); higher = stronger binding; sequences stand for … in GC…GCGATTGACAGCGTAGAATGAAGG
# [1] = test system: FXR:RXRa (NR concentration 270 nM, RXRa partner concentration 90 nM)
# Summary of the method: (§1)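 For binding z-scores, the reference was random background probes on custom Agilent 4×180K protein-binding microarrays. These arrays were incubated 1 h with ligand-free nuclear receptor dimers in PBS pH 7.4, 2% milk, 0.02% Triton X-100, 1 mM DTT, 0.2 mg/mL BSA and 0.4 mg/ml salmon testes DNA. Fluorescence was scanned after antibody detection of each partner (one per run) and regression-normalized.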
# [2] = test system: LXRa:RXRa (NR concentration 270 nM, RXRa partner concentration 90 nM)
# Summary of the method: as §1
# [3] = test system: LXRa homodimer (NR concentration 270 nM)
# Summary of the method: as §1
# [4] = test system: LXRb:RXRa (NR concentration 270 nM, RXRa partner concentration 90 nM)
# Summary of the method: as §1
# [5] = test system: LXRb homodimer (NR concentration 270 nM)
# Summary of the method: as §1
# [6] = test system: PPARa:RXRa (NR concentration 270 nM, RXRa partner concentration 90 nM)
# Summary of the method: as §1
# [7] = test system: PPARg:RXRa (NR concentration 180 nM, RXRa partner concentration 90 nM)
# Summary of the method: as §1
# [8] = test system: PPARg:RXRa 270nM:90nM, anti-RXR (NR concentration 270 nM, RXRa partner concentration 90 nM)
# Summary of the method: as §1
# [9] = test system: PPARg:RXRa 30nM:10nM, anti-RXR (NR concentration 30 nM, RXRa partner concentration 10 nM)
# Summary of the method: as §1
# [10] = test system: PPARg:RXRa 90nM:30nM, anti-RXR (NR concentration 90 nM, RXRa partner concentration 30 nM)
# Summary of the method: as §1
Sequence,PBM binding z-score [1],PBM binding z-score [2],PBM binding z-score [3],PBM binding z-score [4],PBM binding z-score [5],PBM binding z-score [6],PBM binding z-score [7],PBM binding z-score [8],PBM binding z-score [9],PBM binding z-score [10]
CAAACTAGGTCACGAAACGTCAAAGTCGAATGAC,4.62,3.49,0.329,2.55,0.542,5.24,9.06,7.26,5.44,7.36
AGTCAAAGTTCATCTAGGCAACGTAAGATATGCT,6.17,6.15,4.67,3.78,1.77,4.92,6.47,6.11,3.4,5.44
CTCGAAATGTCGGTTGAGGTGAGTATACGGATAA,0.47,-0.279,-0.308,-0.214,0.0912,0.0141,0.0414,0.218,0.0305,-0.0265
GCGACTGGGGGAAAGCAGGTTACCATAAGGTTGG,0.271,0.375,-0.178,1.5,2.74,1.75,0.956,1.47,0.539,1.33
ACTTATGGGTCAACGAGGTTATAGCACGCGTATA,5.3,4.47,0.915,3.85,0.967,5.33,6.12,5.78,2.91,5.01
TCGAGTAGGTTACCAATGGGCCATTCAGCTTTCT,0.506,1.7,-0.585,0.464,-1.18,1.09,0.383,1.13,0.927,1.04
CCGAATGGGGCAAAGGTTACCATACTCAGTACGA,1.99,1.85,0.278,2.51,-0.456,4.58,9.1,7.67,7.02,7.87
CCTGCTAGGTCTTGGTCAGCTAATCTACAGTATG,-0.4,-0.437,-0.451,-0.509,-0.639,-0.469,-0.371,-0.599,-0.683,-0.872
AGAATGAGGTTGTTAAGATCAGGGAATTGCGGTC,0.00995,0.0148,-0.0695,-0.0376,-0.0779,0.298,0.171,0.206,-0.197,-0.0831
CCTCCTGGGCCATCAGGTCATTGATATCAACGTT,1.24,0.991,0.788,1.31,0.0311,1.73,0.38,1.29,-0.255,0.67
ATACCAACGTGATCGTGAGGTCGTTGATACTAAC,0.885,0.498,0.494,0.84,-0.123,0.65,0.385,-0.0479,-0.202,-0.163
GCTTACGGGTCAAAGGGTATAGCATGAATAGAAT,6.94,4.45,0.132,4.28,0.557,6.21,9,7.96,7.14,8.29
GGAACGAGGGCACTCGAGTTGATAGCATGGCGAT,0.375,2.3,-0.535,-0.145,-0.549,1.4,1.27,0.984,-0.139,0.362
CCTAGCAGGCCAATCAGGGTCACTCAAGGCTTGA,2.6,3.39,-0.0064,3.03,-0.752,3.63,0.949,1.33,-0.454,0.361
CCAACTGGGGCAAGGTTACCATAACGCACAGCCA,0.213,0.726,-0.0339,0.872,-0.862,2.49,4.28,4.62,2.01,4.22
TCGAGTAGATTAGTCGGGGCATTCAGCCAACATA,-0.148,-0.282,-0.477,0.225,-1.13,-0.142,-0.45,0.0888,0.947,0.374
CCTTACGGGTCACCGACAGGTTATAGCATTTGGA,6.22,4.88,0.46,3.96,-0.223,5.69,6.3,5.64,2.16,4.6
ATCTCTAGGTAACAAGTTCAGTGCAAGAGAGGAC,0.558,0.749,0.739,0.611,0.89,1.5,1.32,1.86,0.692,1.45
ATACCAAGGTGATCGTGAGGTCGTTGAAACTAAC,2.15,1.49,0.854,1.6,0.171,2.03,0.268,0.273,-0.226,0.172
TCTTGTAGAGCAAGCAGGTTAAGAAAGCCTGAGT,-0.159,-0.27,-0.458,-0.282,-1.49,0.415,-0.461,0.511,1.29,1.1
ATATGTAGGTAATCGGGTCATTCAGTTTGCGCAT,1.83,1.79,0.62,2.26,0.648,4.67,6.27,5.56,3.33,4.77
TCGAGTAGGTTACCAATGGGGGATTCAGCTTTCT,0.454,1,-0.159,2.46,5.29,1.74,0.645,2.31,1.35,2.08
TGATATAGGTAATACAGGTGAAAGTCGGCATCTA,0.306,0.701,0.521,0.418,0.00189,2.16,2.39,2.3,1.33,2.05
CAAACTAGGTCACCGGAAGGTCAAACTCCGCATG,6.33,6.34,6.11,5.67,1.82,6.19,9.8,7.8,6.23,7.86

Sequence,PBM binding z-score [1],PBM binding z-score [2],PBM binding z-score [3],PBM binding z-score [4],PBM binding z-score [5],PBM binding z-score [6],PBM binding z-score [7],PBM binding z-score [8],PBM binding z-score [9],PBM binding z-score [10]
ATATGTAGGTTACATCTGGGTCATTCAGGCTATG,1.65,3.57,1.05,2.18,0.621,4.01,5.41,4.89,2.26,3.88
CGTCAAAGTTCAAGATAACGTAACAGAAAGCAGC,6.13,5.32,2.94,3.5,1.64,4.45,4.44,4.96,2.17,3.75
TCTATTAGTTGATTAGGGCAACGGAAACAGCGGA,0.551,0.44,0.103,0.473,0.812,0.801,0.284,1.99,3.35,3
AGTCAAAGTTCAGGTCGAGGTAACGTAAAGCACG,4.82,4.08,1.87,2.47,0.819,3.6,4.74,4.74,2.07,3.97
CCTATTATTTGACCATAAGGGCAACCGAAGCTCG,1.29,0.777,1.8,1.02,1.25,0.882,0.551,0.728,0.155,0.461
AGTCAAACTTCATCTAGGTAACGTAAGATATGCT,-0.0376,-0.223,-0.295,0.127,0.1,-0.0609,0.882,0.333,0.414,0.33
CATACAGGGTCAGCAAGGCCAGAGTAGGGACGGC,4.73,3.36,-0.0417,2.23,-0.0671,4.51,3.47,3.27,0.536,2.04
CGTCCAAGGTCAGACAGGTCAGTGAATGCCGAGT,5.43,4.15,1.39,3.43,0.134,4.25,2.72,3.38,0.54,1.85
TCTTATAGATCAACAGGAGGTTAAGAAAGATCGA,0.826,1.6,0.457,1.36,0.165,1.6,0.533,2.08,3.48,2.93
GGAGACAGGTGAAACGCAGGTAACTCAGGGTGGC,0.0373,0.224,-0.296,-0.0924,-0.712,1.03,0.617,0.0474,-0.768,-0.000912
CGTCCAAGGTCACTGCTAGGTCAGTGAAAGCATT,6.69,5.11,1.49,4.28,0.283,5.14,4.7,5.1,1.92,3.94
CCTAGTTGGTCATGGTCACACACGCTATAGGTAC,-0.0474,0.0849,0.431,0.71,0.175,0.348,1.04,0.761,0.167,0.467
CGAACTAGGTCATGGACAGTGAATCTCCGCACGC,3.63,2.28,0.076,1.46,-0.358,4.61,7.41,6.4,3.88,6.02
CGTCCAAGGTCAAAGTCAGTGAAAGAGACTCGAA,7.61,5.36,0.709,4.03,1.64,5.87,5.41,5.32,1.82,4.19
CAGACTGGGGCAAGGTTACCATAACGCACAGCCA,0.535,1.05,-0.312,1.07,-0.19,2.41,3.76,4.25,1.96,3.63
GGAACGAGGGCATCCGAGTTGATAGCATGGCGAT,1.24,0.897,-0.543,-0.129,-0.874,1.53,1.15,0.688,-0.271,-0.0258
ATCTCTAGGTAAAGATAGATCAGTGAATGCAAAT,0.447,0.581,0.166,0.000708,0.387,0.00369,0.763,0.278,0.36,0.457
TCTTGTAGATAAATAGAGGTTAAGAAAGTGCGCT,1.41,3.4,1.55,1.9,0.214,1.73,0.624,1.83,2.94,2.84
CCGACTGGGGCCAGGTTACCATAACGCACAGCCA,0.0157,-0.087,-0.139,0.152,-0.749,0.188,0.629,0.301,-0.675,-0.256
ACTAACGGGTCAACGAGGTTATAGCACGCGTATA,6.32,4.49,0.715,3.82,0.313,5.19,4.64,4.34,1.48,2.98
TCGAGTAGGTTACCAGTGGGGCATTCAGCTTTCT,-0.0125,1.19,-0.24,0.725,-0.623,1.16,0.278,1.36,1.05,1.36
CCTATTAGTTGACCATTAGGGCAACCGAAGCTCG,0.493,0.0846,0.475,0.224,0.396,0.454,0.203,0.612,0.0251,0.278
TCTATAAGTTGAAGGGCAACCGACGAGTCCGTTT,0.654,0.764,-0.0358,0.57,0.00788,1.27,0.844,2.82,3.72,3.29
ATCTCTAGGAAAAGATAGTTCAGTGAATGCAAAT,0.351,0.417,0.457,0.247,0.273,-0.0453,0.305,-0.0709,0.0801,-0.0493
